HSD17B inh – inhibitors of human HSD17B10 dehydrogenase; Q99714; recombinant HSD17B10, NADH fluorescence kinetic; Potency, µM (series often up to 57.1 µM), most hits filed as inhibitors; 75,000 compounds, 7.6% hits;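 also: the protocol describes HADH2 (HSD17B10) and not the HSD17B4 of the title; nearly all actives have a fitted effect of over 70% in size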
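20 nM HADH2, pH 9.0 Tris/Tween; cpd preinc 15 min RT; start w/ 1 mM NAD+ + 90 uM b-hydroxybutyryl-CoA; kinetic fluor ex360/em450 q30s x 4 min; delta last-first.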
HADH2 inh – inhibitors of human HADH2 dehydrogenase; recombinant HADH2, NADH fluorescence, beta-hydroxybutyryl-CoA; Potency, µM (top dose mostly 57.1 µM), hits mostly inhibitors; Q99714; AID 886; 73,000 compounds, 3.4% hits; also: nearly all actives have a fitted effect of over 60% in size
Target sequence (Q99714 whole entry, looked up, one chain of several): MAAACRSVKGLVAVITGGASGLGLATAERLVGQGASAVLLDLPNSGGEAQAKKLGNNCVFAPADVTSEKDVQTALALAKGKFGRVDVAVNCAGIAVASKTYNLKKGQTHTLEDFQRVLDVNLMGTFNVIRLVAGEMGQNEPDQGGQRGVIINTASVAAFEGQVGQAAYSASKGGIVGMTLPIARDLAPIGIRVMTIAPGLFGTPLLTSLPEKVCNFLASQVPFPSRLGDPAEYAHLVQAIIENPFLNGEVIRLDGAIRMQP
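His-tagged recombinant enzyme from E. coli, 20 nM, preincubated 15 min RT with compound; reaction started with 1 mM NAD+ and 90 uM beta-hydroxybutyryl-CoA in 100 mM Tris-HCl pH 9.0. NADH fluorescence (ex 360/em 450) read over 4 min; last-minus-first difference.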
AID923 – qHTS Assay for Allosteric/Competitive Inhibitors of Caspase-1: Spectroscopic Profiling in AFC Spectral Region; compound fluorescence, AFC spectral region (405/520 nm); Potency, µM (titrated, usually from 57.5 µM), usual class: activators; 75,000 compounds, 1.1% hits; AID 923, 2007
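Titrations up to 57 uM read every 20 sec for 3 min (405/520 nm) with 50 nM caspase 1 and 5 uM Ac-WEHD-AFC, pH 7.5 HEPES buffer. Fluorescence-vs-time intercept gave baseline, scaled against on-plate AFC standard.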
A350 fluor – compounds fluorescent in Alexa 350 spectral region; Compound autofluorescence, 340/450 nm, Alexa 350 dye-equivalents; hits give high values; max dye-equivalent concentration, M; 59,000 compounds, 11% hits; in the data active = max dye-equivalent concentration above about 10 nM; inconclusive = mostly about 1.1 nM to 9.6 nM
CRE Fsk mod – alters forskolin-stimulated CRE reporter signaling in CHO cells; CHO CRE-bla reporter (cAMP response element driving beta-lactamase), forskolin EC10, beta-lactamase ratio; AID 662; 71,000 compounds, 2.5% hits; Potency, µM (doses to about 38.2 µM), most hits filed as activators; active = well fitted activation curve with a large enough effect in the signal ratio, with a control signal flat, not every such curve was filed as active; inconclusive = small, poorly fitted or top-dose-only effect, or effect the other way, or a change in a side signal; the % refers to the signal ratio
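Beta-lactamase reporter under a cAMP responsive element in CHO cells; compounds tested in titration series against EC10 NKH 477, 3 h at 37 °C. Read-out: CCF4 FRET ratio 460nm/530nm (excitation 405nm) giving %Activity, fitted to AC50.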
4MU fluor – 4-MU region autofluorescence | compound autofluorescence, 340/450 nm, 4-MU equivalents; hits give high values | max dye-equivalent concentration, M | 59,000 compounds, 11% hits | AID 589; in the data active = max dye-equivalent concentration above about 10 nM; inconclusive = mostly about 1.1 nM to 9.6 nM
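Compounds in 100 mM Tris, pH 8.0, sat 15 min at room temperature before fluorescence was read at 340 nm excitation/450 nm emission; a per-plate six-point 4-MU standard curve converted signals to dye-equivalent concentration at each compound concentration.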
Of the large screens only hits and unclear results are named; the others gave an inactive call. Shown are actives, neighbours in structure and some others; about 14% of the full set was active somewhere. Unless noted, calls follow the shape of the dose curve; as a rule, active = well fitted curve in the direction sought with a large enough effect; inconclusive = small, poorly fitted or top-dose-only effect, or another doubt; inactive = no such curve, though single readings can be large; an effect the other way counts as inactive or inconclusive.

CC(C)C(=O)NC(=O)C1CCCN1C(=O)/C=C/c1ccccc1 (stereo not given)	none (no result: A350 fluor, CRE Fsk mod, 4MU fluor)
Cc1ccc(CNC(=O)C2(CC(C)C)C=CCN2C(=O)c2ccccc2)o1 (stereo not given)	none (no result: A350 fluor, 4MU fluor)
CCCn1c(-c2ccc(F)cc2)nc2c(N3CCCN(Cc4ccccc4)CC3)nc(C)nc21	HSD17B inh 31.6µM (no result: A350 fluor, 4MU fluor)
O=c1c2ccccc2nc2c3ccccc3c(N3CCOCC3)nn12	A350 fluor 3.7e-08M, CRE Fsk mod inconclusive, 4MU fluor 3.6e-08M
CC1CCC2C(=O)N3C(CCC(C)C3c3ccccc3Br)C(=O)N2C1c1ccc(C#CCN(C)C)cc1 (stereo not given)	none (no result: A350 fluor, CRE Fsk mod, 4MU fluor)
CCc1nc2ccccc2c(C(=O)OCC(=O)NCCCN2CCCC2=O)c1C	CRE Fsk mod inconclusive
COc1ccccc1CNc1cc(-c2ccccc2Cl)ncn1	CRE Fsk mod inconclusive
O=C(Nc1ccc(-c2nc3ccccc3[nH]2)cc1)c1ccco1	HSD17B inh inconclusive, HADH2 inh inconclusive, A350 fluor 8.4e-08M, 4MU fluor 8.8e-08M
CO[C@H]1[C@H](O[C@H]2O[C@@H](C)[C@@H](O[C@@H]3C[C@](C)(O)[C@H](O)[C@H](C)O3)[C@@H](N(C)C)[C@@H]2O)[C@@H](CC=O)C[C@@H](C)[C@@H](O[C@H]2CC[C@H](N(C)C)[C@H](C)O2)/C=C\C=C/C[C@@H](C)OC(=O)C[C@H]1O	none
CSc1nc(N2CCOCC2)c2ccccc2n1	A350 fluor 2.7e-08M, CRE Fsk mod 10µM, 4MU fluor 2.3e-08M
Cc1noc(C)c1COC(=O)CCc1nc2ccccc2c(=O)[nH]1	none
COc1cccc(-c2cc(C(F)(F)F)nc(-n3cncn3)n2)c1	HADH2 inh inconclusive, A350 fluor 1.5e-08M, CRE Fsk mod inconclusive, 4MU fluor 1.5e-08M
NCCN1CCN(CCN)CC1	A350 fluor inconclusive
N#CC1=C(SCc2ccccc2)NC2=C(C(=O)CCC2)C1c1ccc2c(c1)OCO2 (stereo not given)	none (no result: HSD17B inh, HADH2 inh, AID923, CRE Fsk mod)
c1ccc2[nH]c(CSc3nnc(-c4ccncc4)o3)nc2c1	A350 fluor inconclusive, CRE Fsk mod 4µM, 4MU fluor inconclusive
Cl/C(=C\n1cncn1)c1ccc(Cl)cc1Cl	CRE Fsk mod inconclusive (no result: A350 fluor, 4MU fluor)
CCCCCn1c(=O)[nH]c2cc(C(=O)NCCN3CCOCC3)ccc2c1=O	HSD17B inh inconclusive, HADH2 inh 25µM, A350 fluor 2.4e-08M, 4MU fluor 2.2e-08M
Brc1cccc(-c2nnc(SCc3nc4ccccc4[nH]3)o2)c1	CRE Fsk mod 2µM
CCCn1c(C)nc2c(N3CCOCC3)nc(C)nc21	CRE Fsk mod 10µM (no result: A350 fluor, 4MU fluor)
Cc1nnc2ccc(N3CCN(C(=O)c4ccccc4)CC3)nn12	none (no result: A350 fluor, 4MU fluor)
O=C1C=CC(=O)C2=C1C1c3ccccc3C2c2ccccc21	HSD17B inh 1µM, HADH2 inh 0.1µM (no result: A350 fluor, CRE Fsk mod, 4MU fluor)
CCCn1c(C)nc2c(NCCCN3CCCCC3C)nc(C)nc21 (stereo not given)	none (no result: A350 fluor, 4MU fluor)
CN(Cc1ccco1)c1ncnc2ccc(-c3cccc(C#N)c3)cc12	HSD17B inh inconclusive, CRE Fsk mod inconclusive
CCc1nnc(NC(=O)CSc2nc(-c3ccc(OC)cc3)ns2)s1	A350 fluor 1.82e-08M, CRE Fsk mod inconclusive, 4MU fluor 1.52e-08M
c1csc(CNc2ncncc2-c2ccoc2)c1	none
N#CC1=C2SCN(Cc3ccccc3)CN2C(=O)CC1c1cccs1 (stereo not given)	HSD17B inh inconclusive, HADH2 inh 2µM (no result: A350 fluor, 4MU fluor)
Cc1noc(C)c1-c1nccc(NCc2cccnc2)n1	HADH2 inh inconclusive, CRE Fsk mod inconclusive
CCCCCn1c(=O)[nH]c2cc(C(=O)NCCCN(CC)CC)ccc2c1=O	HSD17B inh 25µM, A350 fluor 4.5e-08M, 4MU fluor 4.5e-08M
CC1CCC(C(C)C)C(OC(=O)CSc2n[nH]c(=O)[nH]c2=O)C1 (stereo not given)	none
CCc1nnc(NC(=O)CSc2nc3ccccc3s2)s1	HSD17B inh 31.6µM, HADH2 inh inconclusive, CRE Fsk mod inconclusive
Cc1onc(-c2ccccc2)c1C(=O)Nc1nnc(-c2ccncc2)s1	HSD17B inh 25µM, HADH2 inh 13µM, A350 fluor 1.2e-07M, 4MU fluor 1.1e-07M
FC(F)(F)c1cc(-c2ccco2)nc(NCc2cccs2)n1	HSD17B inh 25µM, A350 fluor inconclusive, 4MU fluor inconclusive
CCOC(=O)COc1ccc(C(=O)c2ccccc2)c(O)c1	none
Cc1nc(N2CCOCC2)c2nc(-c3ccccc3)n(CCN3CCCCC3)c2n1	HSD17B inh 25.1µM (no result: A350 fluor, 4MU fluor)
COCCN(CCOC)c1nc(C)nc2c1nc(-c1ccccc1)n2CCCN1CCCCC1C (stereo not given)	HSD17B inh 25.1µM (no result: A350 fluor, 4MU fluor)
O=c1c2ccccc2nc(-c2ccccc2)n1CCN1CCOCC1	A350 fluor inconclusive, 4MU fluor inconclusive
CCN(CC)CCn1c(-c2ccccc2)nc2c(N3CCOCC3)nc(C)nc21	HSD17B inh inconclusive, HADH2 inh inconclusive (no result: A350 fluor, 4MU fluor)
CCCCCn1c(=O)[nH]c2cc(C(=O)NCc3ccc4c(c3)OCO4)ccc2c1=O	HSD17B inh inconclusive, A350 fluor 1.2e-08M, 4MU fluor 1.3e-08M
c1ccc(SCc2nc3ccccc3[nH]2)nc1	A350 fluor inconclusive (no result: HSD17B inh, HADH2 inh, AID923, CRE Fsk mod)
Cc1nn(-c2ccc(Cl)cc2)c(N)c1C(O)(CSc1nccn1C)C(F)(F)F (stereo not given)	CRE Fsk mod inconclusive
CCOc1ccc(Cl)cc1S(=O)(=O)n1nnc2ccccc21	CRE Fsk mod inconclusive
Cc1cc(N2CCN(C(=O)c3ccco3)CC2)n2nc(-c3cccc(F)c3)cc2n1	HSD17B inh inconclusive, HADH2 inh inconclusive, A350 fluor inconclusive, 4MU fluor 1.2e-08M
FC(F)(F)c1cc(-c2ccco2)nc(NCc2ccco2)n1	HSD17B inh 20µM, A350 fluor inconclusive, 4MU fluor inconclusive
COc1ccc2[nH]c(C)c(CCN3C(=O)OC(C)(C)C3(C)O)c2c1 (stereo not given)	none (no result: A350 fluor, 4MU fluor)
Cn1c(Cl)cnc1C1CC(=O)c2cc(Cl)ccc2O1 (stereo not given)	A350 fluor 1.5e-08M, 4MU fluor 1.2e-08M (no result: HSD17B inh, HADH2 inh, AID923, CRE Fsk mod)
C=CCn1c(SCc2cccnc2)nnc1-c1ccncc1	CRE Fsk mod inconclusive
O=C(O)[C@@H](O)[C@@H](O)[C@@H](O)[C@@H](O)C(=O)O (tested in a mixture with another compound)	none
CCOC(=O)O[C@@H](C)OC(=O)[C@@H]1N2C(=O)[C@@H](NC(=O)[C@@H](N)c3ccccc3)[C@H]2SC1(C)C	A350 fluor inconclusive, 4MU fluor inconclusive
COc1ccc2[nH]c(=O)c3c(c2c1)OC(C)(C)C=C3	HSD17B inh 25.1µM, A350 fluor 2.06e-07M, CRE Fsk mod inconclusive, 4MU fluor 2.26e-07M
O=C(NCc1ccc2c(c1)OCO2)c1cccc(C(=O)NCc2ccc3c(c2)OCO3)c1	none (no result: A350 fluor, 4MU fluor)
O=C(O)CCCC[C@@H]1SC[C@H]2NC(=O)N[C@@H]12	none (no result: HADH2 inh, A350 fluor, CRE Fsk mod, 4MU fluor)

Assay outcomes (PubChem BioAssay)
